Results taken from PubChem BioAssay AID1159580 (chemical genetic matrix, 2015).
Hit rate of the full screen: of about 5,500 compounds, about 2,000 (36%) were called active. Roughly 18% stayed inconclusive and do not appear here. Cut-off read from the data, not from the text of the source: active = normalized growth mostly below about 0.91 (no sharp cut-off); inconclusive = no clear call, values can overlap the other calls; inactive = mostly above about 0.92. This is one part of the list.

Assay: chemical genetic growth profiling, strain panel (AID 1159580);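 note: tested at 20 µM; growth read once vehicle control cultures reached saturation at 30 °C; 1 = growth at the plate median or of vehicle wells; lower values mean less growth of the strain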
Details: S. cerevisiae deletion strains, growth OD

Measured: normalized growth

C#CCN(C)C(C)Cc1ccccc1 (stereo not drawn)
inactive: locus YHR030C, strain SLT2, stronger effect = lower value 1.01 | locus YHR079C, strain IRE1, stronger effect = lower value 1.03 | locus YJL095W, strain BCK1, stronger effect = lower value 1.02 | locus YJR066W, strain TOR1, stronger effect = lower value 0.95 | locus YLR113W, strain HOG1, stronger effect = lower value 0.994 | locus YNL183C, strain NPR1, stronger effect = lower value 0.959 | locus YOR231W, strain MKK1, stronger effect = lower value 1.02 | locus YPL256C, strain CLN2, stronger effect = lower value 0.989
